The list is not random: actives were taken first. Their share in the collection is about 5.5%.
ELG1 DNA repair: qHTS screen for small molecules that inhibit ELG1-dependent DNA repair in human embryonic kidney (HEK293T) cells expressing luciferase-tagged ELG1; HEK293T ELG1-luciferase reporter, luminescence, 16 h; DNA damage induced by 5-fluorouridine; Potency, µM (titrated, usually from 46.1 µM), inactives show top-dose activity change, negative = inhibition, hits mostly inhibitors; hit rate 2.3% among 330,000; also: potency is read from the fitted curve at half-maximal effect; nearly all actives have a fitted effect of over 55% in size
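HEK293T cells expressing luciferase-tagged ELG1 (2,000/well) received 5-Fluorouridine plus compound or DMSO for 16 hr at 37 °C. Luciferase was read by ONE-Glo luminescence after 30 min at room temperature.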
Giardia kill: Small Molecules that selectively kill Giardia lamblia: qHTS | Giardia lamblia trophozoite viability | activity change, % at 7.66 µM, hits read low | hit rate 0.15% among 340,000 | AID 540267, 2011; in the data active = activity change below about -80%; inconclusive = between about -30% and that limit;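 also: parasites exposed to compound for two days anaerobically before the ATP read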
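Viability, read as ATP luminescence: trophozoites at 100 cells/well, compound added, 48 hrs anaerobic at 37 deg C, then 15-30 min room-temperature development before reading.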
Sfp inh: qHTS Assay for Inhibitors of Bacillus subtilis Sfp phosphopantetheinyl transferase (PPTase); 4'-phosphopantetheinyl transferase ffp (Bacillus subtilis), Q9F4F7; Biochemical Sfp PPTase activity, qHTS; Potency, µM, for the others: largest response in the series, negative = inhibition, most hits filed as inhibitors; hit rate 3.5% among 310,000; AID 1490, 2009;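 also: the enzyme is Sfp with the accession as filed and its product quenches rhodamine fluorescence; potency is read from the fitted curve at half-maximal effect; 0% = enzyme reaction without inhibitor and -100% = no enzyme wells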
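Buffer: 50 mM Hepes-Na pH 7.6, 10 mM MgCl2, 0.01% Nonidet P-40, 0.01% BSA. Enzyme 15 nM, pre-exposed to compound 15 min; substrates then added and fluorescence change tracked over 30 min.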
Coupling enz: qHTS Assay for Inhibitors of Fructose-1,6-bisphosphate Aldolase from Giardia Lamblia: Coupling assay counterscreen; hit rate 0.67% among 290,000; AID 2472, 2010; coupling enzyme system counterscreen, AmpLite Red fluorescence; activity change, negative = inhibition, % at 58.2 µM, hits read low; in the data active = activity change below about -30%
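Final compound at 57.5 uM, incubated 10 min at RT with coupling enzyme reagent (glyceraldehyde-3-phosphate), then 20 min with substrate and AmpLite Red detection. Fluorescence read at 525/598 nm; tests interference with the coupling assay, not aldolase inhibition.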
ELG1 FLuc counter: qHTS screen for small molecules that inhibit ELG1-dependent DNA repair: Hit Confirmation in Cell-Based Luciferin Assay; cell-free firefly luciferase luminescence counter-screen, ViewLux; hit rate 3% among 350; shares compounds with ELG1 DNA repair; AID 624247, 2012; Potency, µM (highest dose often 46.1 µM), without a hit: at the highest dose activity change, negative = inhibition, actives largely listed as inhibitors; also: potency is read from the fitted curve at half-maximal effect
ELG1-Luc inh: HTS assay for small molecules that inhibit ELG1-dependent DNA repair in human embryonic kidney (HEK293T) cells expressing luciferase-tagged ELG1: Hit Confirmation; shares compounds with ELG1 DNA repair; HEK293T ELG1-luciferase levels, luminescence; cells co-treated with 5-fluorouridine; Potency, µM (top dose mostly 46.1 µM), for inactives: at the top dose activity change, negative = inhibition, hits mostly inhibitors; hit rate 68% among 670; also: potency is read from the fitted curve at half-maximal effect; nearly all actives have a fitted effect of over 55% in size
ELG1 MMS Luc: inhibits ELG1-dependent repair under MMS stimulation in HEK293T cells | hit rate 53% among 670 | shares compounds with ELG1 DNA repair | HEK293T luciferase-tagged ELG1 level, MMS stimulated | Potency, µM (doses to about 46.1 µM), for the others: top-dose activity change, negative = inhibition, hits mostly inhibitors; also: potency is read from the fitted curve at half-maximal effect; nearly all actives have a fitted effect of over 60% in size
ELG1 5FU viab: qHTS screen for small molecules that inhibit ELG1-dependent DNA repair: Hit Confirmation with 5FU Viability | shares compounds with ELG1 DNA repair | cell viability with 5-FU, ELG1-dependent repair | Potency, µM (top dose mostly 46.1 µM), without a hit: top-dose activity change, negative = viability loss, hits mostly cytotoxic | 670 tested, under 10 active | AID 624250, 2012;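 also: ELG1-luc HEK293T cells cotreated with 5-fluorouridine at 10 µM final; potency is read from the fitted curve at half-maximal effect; viability measured 16 h after compound addition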
ELG1 MMS viab: qHTS screen for small molecules that inhibit ELG1-dependent DNA repair: Hit Confirmation with MMS Viability; shares compounds with ELG1 DNA repair; Cell viability with MMS, ELG1-dependent DNA repair; Potency, µM (highest dose often 46.1 µM), for inactives: at the top dose activity change, negative = viability loss, actives largely listed as cytotoxic; hit rate 33% among 670;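 also: ELG1-luc HEK293T cells co-treated with 10 µM MMS; potency is read from the fitted curve at half-maximal effect; viability read 16 h after compound addition; nearly all actives have a fitted effect of over 60% in size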
ELG1 unstim viab: qHTS screen for small molecules that inhibit ELG1-dependent DNA repair: Hit Confirmation with Unstimulated Viability Assay; shares compounds with ELG1 DNA repair; cell viability counter-screen, unstimulated, luminescence; Potency, µM (titrated, usually from 45.9 µM), for inactives: at the top dose activity change, negative = loss of viability, actives largely listed as cytotoxic; hit rate 8% among 900; AID 624252, 2012;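 also: potency is read from the fitted curve at half-maximal effect; compound exposure lasted 16 hours before reading; nearly all actives have a fitted effect of over 55% in size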
FLuc enzyme: qHTS screen for small molecules that inhibit ELG1-dependent DNA repair: Hit Confirmation in Biochemical Luciferin Assay; AID 624253, 2012; Potency, µM (titrated, usually from 57.5 µM), for inactives: at the top dose activity, negative = inhibition, hits mostly inhibitors; hit rate 10% among 350; shares compounds with ELG1 DNA repair; purified firefly luciferase, luminescence counter-screen; also: potency is read from the fitted curve at half-maximal effect
* hit, by the source's call; ? = inconclusive; . = not tested or not shown; ! = not active in a repeat. Unless noted, calls follow the shape of the dose curve; as a rule, active = well fitted curve in the direction sought with a large enough effect; inconclusive = small, poorly fitted or top-dose-only effect, or another doubt; inactive = no such curve, though single readings can be large; an effect the other way counts as inactive or inconclusive. Unless noted, % is scaled to controls: 0 for no effect and ±100 for the full control effect.

SMILES	ELG1 DNA repair	Giardia kill	Sfp inh	Coupling enz	ELG1 FLuc counter	ELG1-Luc inh	ELG1 MMS Luc	ELG1 5FU viab	ELG1 MMS viab	ELG1 unstim viab	FLuc enzyme
CCc1ccc(OCC(=O)Nc2ccc(-c3nc4ccccc4o3)c(O)c2)cc1	?	8	21%	3	15%	.	.	.	.	-2%	1%
O=NN(CCc1ccncc1)c1ccc(OCc2ccccc2)cc1	0.82µM*	11	?	-1	6%	?	2.8µM*	-2%	3.5µM*	-10%	-7%
CC(C)N=c1scc(-c2ccco2)n1/N=C/c1ccc(O)c(O)c1	?	-16	?	-5	.	.	.	.	.	.	.
Cc1ccc(NC(=O)c2ccc(OC(=O)c3cc4ccccc4o3)cc2)cc1	?	-11	4%	-3	65%	.	.	.	.	-1%	?
O=c1c2ccccc2nc(-c2ccco2)n1/N=C/c1ccccc1O	-7%	-6	24%	1	.	.	.	.	.	.	.
Cc1cccc(C(=O)OCC(=O)N2CCCCCC2)c1O	?	-8	.	.	.	.	.	.	.	?	.
Cc1cc(OCC(=O)Nc2cnn(CCCC(=O)O)c2)ccc1[N+](=O)[O-]	30%	-16	-3%	-7	.	.	.	.	.	.	.
C(=C\c1ccc2ccccc2n1)/c1cccnc1	.	.	.	.	-20%	.	.	.	.	?	0.29µM*
COC(=O)c1ccc2c(=O)n(CCCCCC(=O)N3CCN(c4ccccc4)CC3)c(=O)[nH]c2c1	7.3µM*	0	-8%	2	22µM*	8.9µM*	7.9µM*	?	10µM*	20µM*	-2%
COc1cccc(-c2cncnc2NCCc2cnc[nH]2)c1	.	.	-4%	2	.	1.4µM*	?	0%	2%	?	.
CC(=O)c1cccc(NC(=O)COc2cc3oc(=O)c(CC(C)O)c(C)c3cc2Cl)c1 (configuration not stated)	4.1µM*	7	?	1	.	6.3µM*	22µM*	?	0%	?	.
CCCNC(=O)c1ccc(N2CCC3(CC2)CC(c2ccccc2)=NO3)c(NC(=O)c2cccc(OC)c2)c1	4.6µM*	5	13%	-3	.	5µM*	?	?	3%	?	.
S=c1[nH]nc(C2CCCCC2)n1/N=C/c1ccncc1	1.2µM*	14	40µM*	1	.	2.5µM*	11µM*	-3%	-5%	-4%	.
CCOC(=O)c1cccc(S(=O)(=O)N(CCO)Cc2cc3cc(OC)ccc3[nH]c2=O)c1	?	3	10%	-5	.	.	.	.	.	.	.
CCC(C)[C@H]1CNCCN1CCc1cc(C(F)(F)F)cc(C(F)(F)F)c1 (some centres not stated)	3.5µM*	2	.	.	.	-9%	22µM*	?	22µM*	?	.
CCOc1ccc(-c2ccc(SCC(=O)Nc3nnc(CC)s3)nn2)cc1	?	?	3%	6	.	.	.	.	.	.	.
CCc1ccc2nc(SCC(=O)Nc3ccccc3N3CCOCC3)c(C#N)cc2c1	?	33	-3%	-3	4%	?	7.1µM*	-15%	11µM*	?	3%
O=C(Nc1cc(Cl)ccc1Cl)c1ccc(OC(=O)c2ccco2)cc1	25%	1	21%	0	41%	.	.	.	.	4%	5%
CCCN1CCN(C(=O)C2CCN(c3ncnc4c3nc3n4CCCCC3)CC2)CC1	-8%	53	4%	-1	65%	-28%	?	-8%	?	-16%	-2%
C=CCn1c(SCC(=O)N2CC(=O)Nc3ccccc32)nc2scc(-c3ccccc3)c2c1=O	1.6µM*	-11	2%	3	.	22µM*	-7%	7%	-7%	?	.
COc1ccc(C(=O)N/C(=C\c2cccs2)c2nc3ccccc3[nH]2)cc1OC	2.3µM*	-5	-6%	3	.	7.9µM*	1%	?	-1%	?	.
Cc1cc(C)cc(NC(=O)N2CCCC2C(=O)Nc2ccc(-n3cnnn3)cc2)c1 (configuration not stated)	?	2	-2%	3	.	?	-8%	?	-1%	2%	.
COc1ccc(N(C(C)C(=O)N2CCC(Cc3ccccc3)CC2)S(C)(=O)=O)cc1 (configuration not stated)	?	3	10%	0	.	.	.	.	.	.	.
Cc1ccccc1-n1c(SCC(=O)c2c(N)n(C)c(=O)n(C)c2=O)nc2sc3c(c2c1=O)CCCC3	1.6µM*	11	-1%	-1	-7%	2.5µM*	-17%	?	-1%	-16%	-2%
CSc1ncccc1C(=O)OCC(=O)c1cc(C)n(C)c1C	?	-27	.	.	.	.	.	.	.	.	.
COc1ccc(NC(=O)C2CCN(c3ncnc4c3nc3n4CCCCC3)CC2)c(OC)c1	4.6µM*	3	4%	5	?	7.9µM*	32µM*	?	?	?	-9%
O=C(c1ccc(F)c(S(=O)(=O)N2CCOCC2)c1)N1CCN(c2ccc(F)cc2)CC1	?	-1	.	.	.	.	.	.	.	.	.
Cc1ccccc1C(=O)OCC(=O)Nc1cccc(S(=O)(=O)NC2=NCCC2)c1	4%	-13	.	.	.	.	.	.	.	.	.

Screens from PubChem.
